From PubChem BioAssay (Tox21)
“And” between values parts separate entries of the source, which are not always exact repeats. Identical values can stand only once. Results filed as inconclusive are left out. The source made the active and inactive calls. Unless noted, calls follow the shape of the dose curve; as a rule, active = well fitted curve in the direction sought with a large enough effect in the repeat runs; inconclusive = weak or mixed curves; inactive = no such curve, though single readings can be large; an effect the other way counts as inactive or inconclusive.

Legend:
[1] = qHTS assay to identify small molecule antagonists of the thyroid receptor (TR) signaling pathway - cell viability counter screen (AID 743064); also: nearly all actives have a fitted effect of over 50% in size; also: potency is read from the fitted curve at half-maximal effect
Method in brief: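 Fluorescence from CellTiter-Fluor, added after 23.5 h exposure at 37 °C, reported viability of GH3.TRE-Luc cells co-treated with compound and 1 nM T3. Measured in the same wells as the luciferase TR readout.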

[2] = test system: thyroid hormone receptor (rat, GH3 cells); test: qHTS assay to identify small molecule agonists of the thyroid receptor (TR) signaling pathway (AID 743066; calls by dose curve)
[3] = target: Estrogen receptor (Homo sapiens) (UniProt P03372); test: qHTS assay to identify small molecule antagonists of the estrogen receptor alpha (ER-alpha) signaling pathway (AID 743069; active = well fitted curve in the direction sought with a large enough effect in the signal ratio in the repeat runs, not every such curve was filed as active; the % refers to the signal ratio)
Estrogen receptor (Homo sapiens), sequence (P03372 whole entry, looked up): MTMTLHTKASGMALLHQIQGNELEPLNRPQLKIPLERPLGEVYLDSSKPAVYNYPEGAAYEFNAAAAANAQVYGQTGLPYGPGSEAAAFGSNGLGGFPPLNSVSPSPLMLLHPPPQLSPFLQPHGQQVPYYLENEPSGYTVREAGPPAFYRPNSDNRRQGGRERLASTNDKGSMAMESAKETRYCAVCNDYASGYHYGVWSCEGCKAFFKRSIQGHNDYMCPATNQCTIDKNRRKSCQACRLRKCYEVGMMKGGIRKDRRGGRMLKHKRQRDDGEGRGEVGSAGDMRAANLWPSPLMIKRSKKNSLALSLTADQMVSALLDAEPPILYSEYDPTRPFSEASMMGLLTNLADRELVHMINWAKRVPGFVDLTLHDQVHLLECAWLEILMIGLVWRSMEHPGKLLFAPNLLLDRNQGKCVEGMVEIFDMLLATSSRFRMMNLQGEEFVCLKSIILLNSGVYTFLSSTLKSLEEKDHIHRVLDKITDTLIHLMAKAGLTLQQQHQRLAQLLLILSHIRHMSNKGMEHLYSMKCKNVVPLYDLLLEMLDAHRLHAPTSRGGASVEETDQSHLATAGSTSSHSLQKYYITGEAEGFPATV
Method in brief: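 Screening used a UAS-driven beta-lactamase reporter integrated into HEK293 cells expressing ER-alpha, stimulated with 17beta-estradiol alongside test compounds over 18 hr at 37C; signal came from LiveBLAzer B/G FRET fluorescence.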

[4] = qHTS assay to identify small molecule antagonists of the estrogen receptor alpha (ER-alpha) signaling pathway - cell viability counter screen (AID 743074; calls by dose curve; also: nearly all actives have a fitted effect of over 45% in size)
[5] = target: Estrogen receptor (Homo sapiens) (UniProt P03372); test: qHTS assay to identify small molecule agonists of the estrogen receptor alpha (ER-alpha) signaling pathway (AID 743075; calls by dose curve)
[6] = target: Estrogen receptor (Homo sapiens) (UniProt P03372); test: qHTS assay to identify small molecule agonists of the estrogen receptor alpha (ER-alpha) signaling pathway using the BG1 cell line (AID 743079); details: BG1Luc4E2 cells, ERE-luciferase agonist, 22 h; also: nearly all actives have a fitted effect of over 20% in size; also: potency is read from the fitted curve at half-maximal effect
[7] = qHTS assay to identify small molecule antagonists of the estrogen receptor alpha (ER-alpha) signaling pathway using the BG1 cell line - cell viability counter screen (AID 743081);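 also: compound given together with 17beta-estradiol as the ER stimulus; nearly all actives have a fitted effect of over 45% in size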
Aromatase (Homo sapiens) = Aromatase (Homo sapiens) (UniProt P11511); test: qHTS assay to identify aromatase inhibitors (AID 743083); also: nearly all actives have a fitted effect of over 55% in size
Aromatase (Homo sapiens), sequence (P11511 whole entry, looked up): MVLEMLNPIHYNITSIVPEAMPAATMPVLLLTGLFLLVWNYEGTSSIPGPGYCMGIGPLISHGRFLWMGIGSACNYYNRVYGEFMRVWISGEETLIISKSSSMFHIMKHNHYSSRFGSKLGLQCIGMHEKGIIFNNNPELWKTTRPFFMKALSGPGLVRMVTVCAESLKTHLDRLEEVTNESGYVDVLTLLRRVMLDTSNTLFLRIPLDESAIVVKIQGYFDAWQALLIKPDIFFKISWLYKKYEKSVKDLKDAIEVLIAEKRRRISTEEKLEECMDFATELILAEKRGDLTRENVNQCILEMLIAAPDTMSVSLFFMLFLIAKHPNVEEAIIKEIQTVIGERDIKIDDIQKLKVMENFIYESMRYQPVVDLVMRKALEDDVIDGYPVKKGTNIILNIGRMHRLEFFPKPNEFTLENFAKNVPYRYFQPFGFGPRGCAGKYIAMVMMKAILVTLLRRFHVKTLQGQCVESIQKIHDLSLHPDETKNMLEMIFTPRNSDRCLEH

[8] = qHTS assay to identify aromatase inhibitors - cell viability counter screen (AID 743084);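 also: cells stimulated with testosterone during compound exposure; nearly all actives have a fitted effect of over 55% in size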
[9] = qHTS assay to identify small molecule that activate the aryl hydrocarbon receptor (AhR) signaling pathway - cell viability counter screen (AID 743086);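 also: HepG2 liver cells carrying the AhR DRE luciferase reporter; nearly all actives have a fitted effect of over 45% in size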
Method in brief: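 HepG2-AhR-luc (HG2L7.5c1) cells, 4000/well, were preincubated 5 h at 37C, exposed to compound in qHTS format for 24 hr at 37C, then given CellTiter-Fluor for 30 min; viability was read as fluorescence in the reporter wells.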

[10] = target: Peroxisome proliferator-activated receptor gamma (Homo sapiens) (UniProt P37231); test: qHTS assay to identify small molecule agonists of the peroxisome proliferator-activated receptor gamma (PPARg) signaling pathway (AID 743094; active = well fitted activation curve with a large enough effect in the signal ratio in the repeat runs, not every such curve was filed as active; the % refers to the signal ratio)
Peroxisome proliferator-activated receptor gamma (Homo sapiens), sequence (P37231 whole entry, looked up): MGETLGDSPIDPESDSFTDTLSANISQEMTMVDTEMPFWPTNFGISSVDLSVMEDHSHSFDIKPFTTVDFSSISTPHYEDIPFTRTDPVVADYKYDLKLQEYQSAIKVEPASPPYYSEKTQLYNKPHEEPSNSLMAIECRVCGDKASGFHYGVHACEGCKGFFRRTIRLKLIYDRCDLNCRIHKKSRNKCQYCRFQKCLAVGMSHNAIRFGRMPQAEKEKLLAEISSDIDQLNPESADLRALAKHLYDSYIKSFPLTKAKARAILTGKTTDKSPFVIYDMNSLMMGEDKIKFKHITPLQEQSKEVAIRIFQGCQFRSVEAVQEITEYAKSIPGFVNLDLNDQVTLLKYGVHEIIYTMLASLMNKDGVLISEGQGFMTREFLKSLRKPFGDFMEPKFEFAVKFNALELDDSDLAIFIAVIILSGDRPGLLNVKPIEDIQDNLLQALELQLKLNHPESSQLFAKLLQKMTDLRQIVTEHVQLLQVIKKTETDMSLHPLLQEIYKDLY
Method in brief: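 Cells from the PPARg UAS-bla HEK293H line are plated and incubated 5 h at 37C. Compounds in DMSO are pinned in and left 17 h at 37C. LiveBLAzer B/G substrate is then added for 1 h at room temperature before fluorescence is measured.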

[11] = qHTS assay to identify small molecule antagonists of the peroxisome proliferator-activated receptor gamma (PPARg) signaling pathway - cell viability counter screen (AID 743194); details: Potency: co-treated with 50 nM rosiglitazone; also: nearly all actives have a fitted effect of over 55% in size
Method in brief: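 PPARg-UAS-bla HEK293H cells were plated, rested 5 h at 37 C, then treated with compounds plus rosiglitazone (50 nM final) for 17 h at 37 C; viability was then read by CellTiter-Glo luminescence after 30 min at room temperature.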

[12] = qHTS assay for small molecule agonists of the antioxidant response element (ARE) signaling pathway - cell viability counter screen (AID 743203; calls by dose curve; also: nearly all actives have a fitted effect of over 55% in size)
Method in brief: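 Cytotoxicity was tested in parallel with the ARE reporter screen. ARE-bla HepG2 cells were exposed to compounds for 16 hrs, and viability was taken from CellTiter-Glo luminescence.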

[13] = qHTS assay for small molecule activators of the heat shock response signaling pathway (AID 743210; active = well fitted activation curve with a large enough effect in the signal ratio in the repeat runs, with a control signal flat, not every such curve was filed as active; the % refers to the signal ratio;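 also: HeLa cells with beta-lactamase reporter driven by heat shock elements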)
Method in brief: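 Activation of heat shock element-controlled beta-lactamase expression is measured in HeLa cells by LiveBLAzer FRET fluorescence, with compound exposure lasting 5 h at 37 C and substrate loading 2.5 h at room temperature.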

[14] = qHTS assay to identify small molecule antagonists of the thyroid receptor (TR) signaling pathway (AID 743065); also: nearly all actives have a fitted effect of over 55% in size; also: potency is read from the fitted curve at half-maximal effect
Method in brief: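 GH3.TRE-Luc rat pituitary cells carrying two TR response elements driving luciferase were plated for 4 h, given compound plus 1 nM T3 (final), and incubated 23.5 h at 37 C. ONE-Glo luminescence measured reporter inhibition; CellTiter-Fluor fluorescence tracked cytotoxicity.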

[15] = target: Peroxisome proliferator-activated receptor gamma (Homo sapiens) (UniProt P37231); test: qHTS assay to identify small molecule antagonists of the peroxisome proliferator-activated receptor gamma (PPARg) signaling pathway (AID 743191; calls by dose curve; also: nearly all actives have a fitted effect of over 30% in size)
Method in brief: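 GeneBLAzer PPARg UAS-bla HEK293H cells carrying a UAS-driven beta-lactamase reporter were plated at 3000 cells/well, preincubated 5 h at 37C, then given compound for 17 h at 37C; LiveBLAzer B/G FRET substrate was read after 1 h at room temperature.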

[16] = qHTS assay for small molecule agonists of the antioxidant response element (ARE) signaling pathway (AID 743202; active = well fitted activation curve with a large enough effect in the signal ratio in the repeat runs, not every such curve was filed as active; the % refers to the signal ratio)
Method in brief: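 Steps: seed ARE-bla HepG2 cells (2,000/well); incubate 5 h at 37 C; add compounds by pin tool; incubate 16 h at 37 C; add FRET substrate; read fluorescence after 2 h at RT.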

[17] = target: Aryl hydrocarbon receptor (Homo sapiens) (UniProt P35869); test: qHTS assay to identify small molecule that activate the aryl hydrocarbon receptor (AhR) signaling pathway (AID 743085);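 also: HG2L7.5c1 human HepG2 liver cells with stably integrated DRE-driven firefly reporter; nearly all actives have a fitted effect of over 15% in size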
Aryl hydrocarbon receptor (Homo sapiens), sequence (P35869 whole entry, looked up): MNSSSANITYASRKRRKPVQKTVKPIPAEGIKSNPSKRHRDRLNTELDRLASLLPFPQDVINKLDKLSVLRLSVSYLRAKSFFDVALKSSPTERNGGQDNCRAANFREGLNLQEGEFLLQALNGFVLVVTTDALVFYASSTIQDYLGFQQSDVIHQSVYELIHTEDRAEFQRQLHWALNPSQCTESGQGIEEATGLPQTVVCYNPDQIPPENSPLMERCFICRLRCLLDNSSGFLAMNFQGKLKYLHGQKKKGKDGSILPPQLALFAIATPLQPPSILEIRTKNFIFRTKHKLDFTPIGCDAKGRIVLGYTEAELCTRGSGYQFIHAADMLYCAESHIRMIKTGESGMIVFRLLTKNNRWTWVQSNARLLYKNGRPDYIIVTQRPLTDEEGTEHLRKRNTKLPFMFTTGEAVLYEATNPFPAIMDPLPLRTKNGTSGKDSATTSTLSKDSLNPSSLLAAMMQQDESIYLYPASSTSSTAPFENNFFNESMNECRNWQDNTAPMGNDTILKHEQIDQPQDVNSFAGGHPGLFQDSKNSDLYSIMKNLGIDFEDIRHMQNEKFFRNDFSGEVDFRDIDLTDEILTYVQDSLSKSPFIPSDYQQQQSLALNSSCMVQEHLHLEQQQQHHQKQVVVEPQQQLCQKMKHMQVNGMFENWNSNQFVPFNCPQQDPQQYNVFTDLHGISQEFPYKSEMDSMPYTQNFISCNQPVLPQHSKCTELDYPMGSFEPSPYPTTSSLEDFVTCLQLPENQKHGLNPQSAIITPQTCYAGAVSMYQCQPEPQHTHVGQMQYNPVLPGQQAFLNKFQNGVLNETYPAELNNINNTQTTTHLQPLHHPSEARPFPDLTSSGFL
Method in brief: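 Cell line HG2L7.5c1 (human hepatoma, 20× DRE-luc). Plated, 5 h 37C, compound/DMSO added, 24 h 37C. CellTiter-Fluor 30 min 37C → fluorescence; then ONE-Glo 30 min RT → luminescence.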

[18] = qHTS assay to identify small molecule antagonists of the estrogen receptor alpha (ER-alpha) signaling pathway using the BG1 cell line (AID 743080; calls by dose curve;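 also: BG1 cells stimulated with 17beta-estradiol alongside compound; nearly all actives have a fitted effect of over 25% in size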)
Method in brief: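 BG1-Luc-4E2 cells (endogenous full-length ER-alpha, 4xERE luciferase) hormone-starved 5 days in charcoal-stripped FBS, plated 4,000/well for 24 h, then compound plus 17beta-estradiol for 21.5 h at 37 C; ONE-Glo luminescence read.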

[19] = qHTS assay for small molecule activators of the heat shock response signaling pathway - cell viability counter screen (AID 743209); also: nearly all actives have a fitted effect of over 50% in size
Method in brief: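 Cytotoxicity counter screen run in parallel with the HSE beta-lactamase reporter, using the same wells. HeLa HSE-bla cells received compound for 5 h at 37 C; ATP-based CellTiter-Glo luminescence was measured after 30 min at room temperature.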
% is scaled to controls: 0 for no effect and ±100 for the full control effect.

CNNC
inactive: Potency [1] | Potency [2] | Potency [3] | outcome [4] | Potency [5] | activation ([6]; at 95 µM (top of the series)) -3.86% | Potency [7] | Potency (Aromatase (Homo sapiens)) | Potency [8] | outcome [9] | outcome [10] | Potency [11] | Potency [12] | outcome [13]

CCOC(=O)NC(=S)Nc1ccccc1NC(=S)NC(=O)OCC
active: Potency [14] 54.5 µM
inactive: Potency [1] | Potency [2] | Potency [7] | Potency (Aromatase (Homo sapiens)) | Potency [8] | outcome [9] | outcome [10] | Potency [15] | Potency [11] | Potency [16] | Potency [12] | outcome [13]

Cc1cc(C)c(C(=O)P(=O)(C(=O)c2c(C)cc(C)cc2C)c2ccccc2)c(C)c1
inactive: Potency [1] | Potency [14] | Potency [2] | activation ([6]; at 70.3 µM (top of the series)) 37.1% | Potency [7] | Potency (Aromatase (Homo sapiens)) | Potency [8] | Potency [17] | outcome [9] | outcome [10] | Potency [15] | Potency [11] | outcome [13]

CC(=O)C(Cl)Cl
inactive: Potency [1] | Potency [2] | outcome [4] | Potency [5] | activation ([6]; at 95 µM (top of the series)) 0.96% | Potency [18] | Potency [7] | Potency (Aromatase (Homo sapiens)) | Potency [8] | Potency [17] | outcome [9] | outcome [10] | Potency [15] | Potency [16] | outcome [13]

CCOP(=S)(OCC)SCSc1ccc(Cl)cc1
inactive: Potency [1] | Potency [2] | Potency [3] | outcome [4] | Potency [5] | Potency [7] | Potency (Aromatase (Homo sapiens)) | Potency [8] | outcome [9] | outcome [10] | Potency [11] | Potency [12] | Potency [19]
active: Potency [6] 26.6 µM and 24.3 µM

NC(=O)O
inactive: Potency [1] | Potency [2] | Potency [3] | outcome [4] | Potency [5] | activation ([6]; at 70.3 µM (top of the series)) -5.63% | Potency [7] | Potency (Aromatase (Homo sapiens)) | Potency [8] | Potency [17] | outcome [9] | Potency [11] | Potency [16] | Potency [12] | Potency [19] | outcome [13]

CCCSC(=O)Cl
inactive: Potency [1] | Potency [2] | Potency [3] | outcome [4] | Potency [5] | activation ([6]; at 95 µM (top of the series)) 3.93% | Potency [18] | Potency [7] | Potency (Aromatase (Homo sapiens)) | Potency [8] | Potency [17] | outcome [9] | outcome [10] | Potency [11] | Potency [16] | Potency [12] | Potency [19] | outcome [13]

Cc1ncc(CNC(=O)N(CCCl)N=O)c(N)n1
inactive: Potency [1] | Potency [2] | Potency [3] | outcome [4] | Potency [5] | activation ([6]; at 70.3 µM (top of the series)) 12.7% | Potency [7] | Potency (Aromatase (Homo sapiens)) | Potency [8] | outcome [9] | outcome [10] | Potency [15] | Potency [11] | Potency [16] | Potency [12] | outcome [13]

CC(CC(C#N)(c1ccccc1)c1ccccc1)N(C)C (stereo not given)
inactive: Potency [2] | Potency [3] | outcome [4] | Potency [5] | activation ([6]; at 70.3 µM (top of the series)) -6.75% | Potency [7] | Potency (Aromatase (Homo sapiens)) | Potency [8] | Potency [17] | Potency [11] | Potency [19] | outcome [13]
active: Potency [1] 24.2 µM

COC(=O)c1ccccc1S(=O)(=O)NC(=O)N(C)c1nc(C)nc(OC)n1
inactive: Potency [1] | Potency [2] | Potency [3] | outcome [4] | Potency [5] | Potency [7] | Potency (Aromatase (Homo sapiens)) | Potency [8] | Potency [17] | outcome [9] | outcome [10] | Potency [15] | Potency [16] | Potency [19] | outcome [13]

N#CCNCC#N
inactive: Potency [1] | Potency [14] | Potency [3] | outcome [4] | Potency [5] | activation ([6]; at 70.3 µM (top of the series)) -9.97% | Potency [18] | Potency (Aromatase (Homo sapiens)) | Potency [8] | Potency [17] | outcome [9] | outcome [10] | Potency [15] | Potency [11] | Potency [16] | Potency [12] | Potency [19] | outcome [13]

O=C(N[C@H]1CN2CCC1CC2)c1cc2ccoc2cn1
inactive: Potency [1] | Potency [2] | outcome [4] | Potency [5] | activation ([6]; at 70.3 µM (top of the series)) -3.48% | Potency [18] | Potency [7] | Potency (Aromatase (Homo sapiens)) | Potency [8] | Potency [17] | outcome [9] | outcome [10] | Potency [15] | Potency [11] | Potency [12] | outcome [13]

CCC#N
inactive: Potency [1] | Potency [14] | Potency [2] | Potency [7] | outcome [9] | Potency [11] | Potency [16] | Potency [12] | Potency [19]

CC1CN1P(=O)(N1CC1C)N1CC1C (stereo not given)
inactive: Potency [1] | Potency [2] | Potency [3] | outcome [4] | Potency [5] | activation ([6]; at 70.3 µM (top of the series)) -10.3% | Potency [18] | Potency [7] | Potency (Aromatase (Homo sapiens)) | Potency [8] | Potency [17] | outcome [9] | Potency [15] | Potency [11] | Potency [12] | Potency [19]

C[N+](=O)[O-]
inactive: Potency [1] | Potency [2] | Potency [3] | outcome [4] | Potency [5] | activation ([6]; at 70.3 µM (top of the series)) 0.916% | Potency [7] | Potency (Aromatase (Homo sapiens)) | Potency [8] | outcome [9] | outcome [10] | Potency [15] | Potency [11] | Potency [12] | Potency [19] | outcome [13]

CCN(CC)c1nc(C)cc(OP(=S)(OC)OC)n1
inactive: Potency [2] | outcome [4] | Potency [5] | activation ([6]; at 70.3 µM (top of the series)) 4.15% | Potency [18] | Potency [7] | Potency [8] | outcome [9] | outcome [10] | Potency [11] | Potency [19] | outcome [13]
active: Potency [14] 61.1 µM
